# Measurements from PubChem BioAssay (Tox21).
# Records with an inconclusive call do not appear. A number with no mark means an inactive call. The call rests on the fitted dose curve.
# Assay: p53 small molecule agonists, cell-based qHTS assay with rat liver microsomes: qHTS cell viability counter screen (AID 1963580); further: nearly all actives have a fitted effect of over 45% in size
# Settings: p53RE-bla HCT-116 + rat microsomes, ATP viability, 16 h; series mostly up to 66 µM; activity change, negative = cytotoxicity: at the top concentration
# How it was run: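 Luminescent ATP readout (CellTiter-Glo, 30 min at room temperature) reports viability of p53RE-bla HCT-116 cells after 16 h at 37 C with test compounds under metabolic activation by rat liver microsomes and NADPH at 0.5 mg/mL final each.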
# On the % scale 0 is the no-effect control and ±100 the full control effect.
row,Compound,"activity change, negative = cytotoxicity"
1,COc1ccc(C(=O)/C(Br)=C\C(=O)O)cc1,-21.2%
2,COc1ccc(-c2cc(=S)ss2)cc1,1.41% [at 30.3 µM]
3,O=C(CCCCCCC(=O)Nc1ccccc1)NO,8.22% [at 30.3 µM]
4,c1cc(CN2CCCCC2)cc(OCCCNc2nc3ccccc3s2)c1,0.241% [at 30.3 µM]
5,O=c1[nH]c2ccccc2n1CCCN1CCN(C(c2ccccc2)c2ccccc2)CC1,-8.39% [at 30.3 µM]
6,Cc1ccc(O)c(C(C)(C)C)c1,-11%
7,O=C(OC[C@H]1O[C@@H](OC(=O)c2cc(O)c(O)c(OC(=O)c3cc(O)c(O)c(O)c3)c2)[C@H](OC(=O)c2cc(O)c(O)c(OC(=O)c3cc(O)c(O)c(O)c3)c2)[C@@H](OC(=O)c2cc(O)c(O)c(OC(=O)c3cc(O)c(O)c(O)c3)c2)[C@@H]1OC(=O)c1cc(O)c(O)c(OC(=O)c2cc(O)c(O)c(O)c2)c1)c1cc(O)c(O)c(OC(=O)c2cc(O)c(O)c(O)c2)c1,7.08% [at 13.5 µM]
8,COc1cc(Nc2c(C#N)cnc3cc(OCCCN4CCN(C)CC4)c(OC)cc23)c(Cl)cc1Cl,3.53% [at 30.3 µM]
9,N[C@@H](C(=O)N[C@@H]1C(=O)N2C(C(=O)O)=C(Cl)CS[C@H]12)c1ccccc1,0.042% [at 5.99 µM]
10,CCCC(=O)O[C@]1(C(=O)CCl)[C@@H](C)C[C@H]2[C@@H]3CCC4=CC(=O)C=C[C@]4(C)[C@@]3(F)C(=O)C[C@@]21C,-0.128% [at 30.3 µM]
11,Cc1cccc(O)c1N,0.0341%
12,Cc1cc(O)c2c(c1)C(=O)c1cc(O)cc(O)c1C2=O,-12.9%
13,O=C1Cc2cc(CCN3CCN(c4nsc5ccccc45)CC3)c(Cl)cc2N1,-0.67% [at 30.3 µM]
